# Values without a mark were called inactive. Results filed as inconclusive are left out. Entries that show only a call come without a potency. The source made the active and inactive calls. The call rests on the fitted dose curve; in most records, active means well fitted curve in the direction sought with a large enough effect in the repeat runs; inconclusive means weak or mixed curves; inactive means no such curve, though single readings can be large; an effect the other way counts as inactive or inconclusive.
# How the values were obtained:
# [1] = A CellTox Green Cytotoxicity Assay to monitor cytotoxicity in HepG2 cells - 8 hour (AID 1224890); further: nearly all actives have a fitted effect of over 45% in size
# In short: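 Fluorescent DNA-binding dye, 600 HepG2 cells/well, 5 h preincubation then compound in DMSO; same plates read at 0–40 h, 37 C.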
# [2] = qHTS assay to identify small molecule antagonists of the estrogen receptor alpha (ER-alpha) signaling pathway using the BG1 cell line in the presence of 0.1 nM 17-beta-estradiol - cell viability counter screen (AID 1259241); further: nearly all actives have a fitted effect of over 40% in size
# In short: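 CellTiter-Fluor read (30 min, 37C) on ER-alpha/ERE-luc VM7Luc4E2 cells; 22 hr compound treatment; agonist 0.1 nM E2 final; same-well multiplex.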
# [3] = target: Androgen receptor (Homo sapiens) (UniProt P10275); assay: qHTS assay to identify small molecule antagonists of the androgen receptor (AR) signaling pathway using the MDA cell line in the presence of 0.5 nM R1881 (AID 1259243); further: nearly all actives have a fitted effect of over 50% in size
# Androgen receptor (Homo sapiens), sequence (P10275 whole entry, looked up): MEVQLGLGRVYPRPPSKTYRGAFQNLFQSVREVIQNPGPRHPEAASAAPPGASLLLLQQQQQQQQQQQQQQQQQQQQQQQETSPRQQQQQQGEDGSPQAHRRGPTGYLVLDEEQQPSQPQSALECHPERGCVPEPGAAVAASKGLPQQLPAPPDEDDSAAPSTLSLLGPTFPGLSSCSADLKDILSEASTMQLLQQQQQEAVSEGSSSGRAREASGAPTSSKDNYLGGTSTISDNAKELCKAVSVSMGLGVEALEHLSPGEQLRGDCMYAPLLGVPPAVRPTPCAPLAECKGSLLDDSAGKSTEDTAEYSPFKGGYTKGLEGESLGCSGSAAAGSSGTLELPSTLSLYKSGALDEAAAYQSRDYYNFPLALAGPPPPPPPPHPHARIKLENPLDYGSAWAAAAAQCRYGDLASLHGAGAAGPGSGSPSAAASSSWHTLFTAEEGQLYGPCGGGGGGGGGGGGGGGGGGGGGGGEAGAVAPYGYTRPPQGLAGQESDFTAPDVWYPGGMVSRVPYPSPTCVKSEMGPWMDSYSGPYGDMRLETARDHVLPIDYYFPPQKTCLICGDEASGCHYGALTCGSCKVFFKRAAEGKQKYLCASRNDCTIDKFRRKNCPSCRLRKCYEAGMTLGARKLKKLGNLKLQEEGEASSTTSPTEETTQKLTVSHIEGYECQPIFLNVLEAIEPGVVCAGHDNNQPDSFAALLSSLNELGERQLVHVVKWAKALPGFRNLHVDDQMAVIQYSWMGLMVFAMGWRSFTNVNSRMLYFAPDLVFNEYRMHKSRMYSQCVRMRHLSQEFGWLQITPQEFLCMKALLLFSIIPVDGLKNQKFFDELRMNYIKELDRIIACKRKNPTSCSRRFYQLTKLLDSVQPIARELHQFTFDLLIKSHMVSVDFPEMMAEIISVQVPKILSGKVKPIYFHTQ
# In short: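 Cells: MDA-kb2 (MMTV-luc). Stimulus: 0.5 nM R1881. Time: 16 hr, 37C, no CO2. Detection: ONE-Glo luminescence after 30 min at RT.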
# [4] = qHTS assay to identify small molecule HDAC inhibitors (AID 1259364); further: potency means the concentration at half of the fitted maximal effect;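 further: wild-type HCT-116 cells with endogenous class I/II HDAC activity; nearly all actives have a fitted effect of over 45% in size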
# In short: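 After a 2 hr compound incubation (37C, 5% CO2), HCT-116 cells seeded at 1,500/well the day before received HDAC-Glo reagent; signal read as luminescence after 30 min at room temperature.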
# [5] = qHTS assay to identify small molecule HDAC inhibitors - cell viability counter screen (AID 1259365); further: series mostly up to about 92 µM; nearly all actives have a fitted effect of over 50% in size
# In short: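 To flag cytotoxic hits, 1,500 wild-type HCT-116 cells per well, plated the day before, receive test compounds for 2hr at 37 C before CellTiter-Glo reagent and a luminescence read.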
# [6] = qHTS assay to identify small molecule antagonists of the sonic hedgehog signaling (Shh) pathway - cell viability counter screen (AID 1259367); further: nearly all actives have a fitted effect of over 55% in size; further: potency means the concentration at half of the fitted maximal effect
# In short: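 Viability was read by CellTiter-Fluor fluorescence in the same wells, reagent added 23 hr into compound treatment and incubated 1 hr at 37C. The 3T3 Gli1-Luc reporter cells (2,000/well) received conditioned medium after compound and ran 24 hr.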
# [7] = qHTS assay to identify small molecule antagonists of the androgen receptor (AR) signaling pathway using the MDA cell line in the presence of 0.5 nM R1881 - cell viability counter screen (AID 1259242); further: nearly all actives have a fitted effect of over 45% in size
# In short: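 Human breast carcinoma MDA-kb2 cells, cultured without CO2, receive compounds alongside 0.5 nM (final) R1881 agonist. After 16 hr at 37C, viability is taken as live-cell protease signal.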
# [8] = qHTS assay to identify small molecule agonists of the sonic hedgehog signaling (Shh) pathway - cell viability counter screen (AID 1259366); further: nearly all actives have a fitted effect of over 50% in size
# In short: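 Fluorescence from CellTiter-Fluor reports live cells in this counter screen. NIH/3T3-derived Gli1-Luc reporter cells receive test compounds for 24hr at 37C; reagent goes in at 23hr.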
# [9] = target: Estrogen receptor (Homo sapiens) (UniProt P03372); assay: qHTS assay to identify small molecule antagonists of the estrogen receptor alpha (ER-alpha) signaling pathway using the BG1 cell line in the presence of 0.1 nM 17-beta-estradiol (AID 1259244); further: nearly all actives have a fitted effect of over 50% in size
# Estrogen receptor (Homo sapiens), sequence (P03372 whole entry, looked up): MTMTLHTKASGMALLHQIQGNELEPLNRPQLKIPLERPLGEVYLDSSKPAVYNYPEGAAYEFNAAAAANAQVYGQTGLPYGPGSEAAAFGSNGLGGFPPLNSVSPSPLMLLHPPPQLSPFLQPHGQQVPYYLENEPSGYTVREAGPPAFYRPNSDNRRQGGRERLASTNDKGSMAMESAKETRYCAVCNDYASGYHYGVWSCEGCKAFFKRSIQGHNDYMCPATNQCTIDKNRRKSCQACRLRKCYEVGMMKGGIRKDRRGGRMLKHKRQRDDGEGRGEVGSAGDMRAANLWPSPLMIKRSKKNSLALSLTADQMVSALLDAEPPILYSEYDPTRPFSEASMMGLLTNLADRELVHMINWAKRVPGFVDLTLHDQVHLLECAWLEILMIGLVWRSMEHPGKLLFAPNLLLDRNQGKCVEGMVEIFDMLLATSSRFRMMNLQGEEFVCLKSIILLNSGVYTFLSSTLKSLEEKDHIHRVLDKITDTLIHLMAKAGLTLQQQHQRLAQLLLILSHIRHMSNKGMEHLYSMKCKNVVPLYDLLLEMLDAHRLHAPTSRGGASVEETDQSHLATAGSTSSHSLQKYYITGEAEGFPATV
# In short: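 Seeding of stripped-serum-adapted VM7Luc4E2 cells, 24 h attachment, compound transfer, then 0.1 nM final 17beta-estradiol; after 22 h incubation, ONE-Glo reagent and luminescence reading.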
Structure (SMILES),Potency [1],Potency [2],Potency [3],Potency [4],outcome [5],Potency [6],outcome [7],Potency [8],Potency [9]
NCCCN1CCN(CCCN)CC1,inactive,inactive,inactive,inactive,inactive,inactive,,,
COc1cc2c(cc1N)oc1ccccc12,inactive,inactive,,,inactive,62.4 µM (active),inactive,,
CN(CCCN1c2ccccc2CCc2ccccc21)CC(=O)c1ccc(Cl)cc1,inactive,inactive,,inactive,,,inactive,inactive,
NC(=O)NS(=O)(=O)c1ccc(Cl)cc1,inactive,inactive,inactive,inactive,inactive,inactive,,inactive,
O=C(C(Cl)Cl)N1CCOC12CCCCC2,inactive,inactive,,inactive,inactive,inactive,,inactive,inactive
CCCC(CCC)(C(=O)OCC)C(=O)OCC,inactive,inactive,inactive,inactive,inactive,,,inactive,inactive
Cc1ccccc1C(=O)Nc1ccc(C(=O)N2CCCC(O)c3cc(Cl)ccc32)c(C)c1 (stereo not given),inactive,inactive,,inactive,inactive,inactive,inactive,inactive,
COC(=O)C(C)O (stereo not given),inactive,inactive,inactive,inactive,inactive,inactive,,inactive,
C[C@]12C(=O)OC(=O)[C@H]1[C@H]1C=C[C@@H]2C1,inactive,inactive,,inactive,inactive,,,,inactive
COC(C)CCO (stereo not given),inactive,inactive,inactive,inactive,inactive,inactive,,inactive,
O=C(CC(=O)C(F)(F)F)c1ccccc1,inactive,inactive,,inactive,,inactive,inactive,inactive,
Cc1c[nH]c(=S)[nH]c1=O,inactive,inactive,,inactive,inactive,inactive,inactive,inactive,
COc1ccc(Nc2ccc(OC)cc2)cc1,inactive,inactive,,27.8 µM (active),inactive,inactive,inactive,inactive,
Cc1nc(-c2ccccn2)ncc1C(=O)Nn1cc(C)c2cc(F)ccc21,inactive,inactive,,inactive,inactive,inactive,inactive,inactive,
